Reference: PubChem BioAssay (Tox21)
Inconclusive results are not listed. Where a call stands in place of a potency, no number is given. The source made the active and inactive calls. Calls follow the shape of the dose curve; as a rule, active = well fitted activation curve with a large enough effect in the repeat runs; inconclusive = weak or mixed curves; inactive = flat fitted curve, though single readings scatter.

Assay: A CellTox Green Cytotoxicity Assay to monitor cytotoxicity in HepG2 cells - 0 hour (AID 1224882); also: nearly all actives have a fitted effect of over 35% in size
Conditions: CellTox Green fluorescence; series mostly up to 76.8 µM
Summary of the method: (§1)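 Real-time, homogeneous cytotoxicity readout: dead-cell DNA staining by CellTox Green in HepG2 monolayers, fluorescence measured at timed intervals up to 40 h of continuous compound exposure.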
Potency is read from the fitted curve at half-maximal effect.

Row | SMILES | Potency | cytotoxicity
1 | CC(C)O | inactive | –
2 | NC(=O)Cc1cccc(C(=O)c2ccccc2)c1N | inactive | –
3 | Cc1cc(S(=O)(=O)O)c(N)cc1Cl | inactive | –
4 | Cc1ccc(C=O)s1 | 43.6 µM (active) | –
5 | CCCC1CCC(=O)O1 (stereo not drawn) | inactive | –
6 | O=Cc1ccc(F)c(Br)c1 | inactive | –
7 | O=c1oc2c(O)c(O)cc3c(=O)oc4c(O)c(O)cc1c4c23 | – | -11.8% [at 15.8 µM] (inactive)
8 | C[C@@H](N)C(=O)O | inactive | –
9 | O=C1CCCCC1C1CCCCC1 (stereo not drawn) | inactive | –
10 | CCCCCCCCCCCCOCCOS(=O)(=O)O | inactive | –
11 | O=C(O)c1cccc(Cl)c1Cl | inactive | –
12 | CCCS(=O)c1ccc2nc(NC(=O)OC)[nH]c2c1 (stereo not drawn) | inactive | –
13 | Oc1ccccc1F | inactive | –
14 | CNCCC(Oc1ccccc1OC)c1ccccc1 (stereo not drawn) | inactive | –
15 | CCN1CC(CCN2CCOCC2)C(c2ccccc2)(c2ccccc2)C1=O (stereo not drawn) | inactive | –
16 | CCC(=O)Nc1ccc(O)cc1 | inactive | –
17 | COC(=O)c1ccc2cc(C(=O)OC)ccc2c1 | – | -8.67% [at 15.8 µM] (inactive)
18 | NC(=O)NS(=O)(=O)c1ccc(Cl)cc1 | inactive | –
19 | CC1(O)CSC(C)(O)CS1 (stereo not drawn) | inactive | –
20 | CCN(O)CC | inactive | –

Row | SMILES | Potency | cytotoxicity
21 | OCCN(CCO)CCN(CCO)CCO | inactive | –
22 | Cc1ccc(C)c(N)c1 | inactive | –
23 | Nc1ccc2ccccc2c1S(=O)(=O)O | inactive | –
24 | CC(=O)Nc1ccc(C)c(Cl)c1 | inactive | –
25 | CCCOc1ccc2c(c1)CC[C@@H]1[C@@H]2CC[C@]2(C)C(OC)CC[C@@H]12 (stereo partly drawn) | inactive | –
26 | CCCCCCCCCC/C=C/C#N | inactive | –
27 | OCc1ccccc1O | inactive | –
28 | OC[C@H]1O[C@@H](O[C@H]2[C@H](O)[C@@H](O)[C@H](O)O[C@@H]2CO)[C@H](O)[C@@H](O)[C@H]1O | inactive | –
29 | COc1cc(N)c(Cl)cc1C(=O)NC1CCN(Cc2ccccc2)CC1 | inactive | –
30 | CO[Si](C)(C)OC | inactive | –
31 | CCN(CC)CC1CCCCN1CC(=O)N1c2ccccc2C(=O)Nc2cccnc21 (stereo not drawn) | inactive | –
32 | COC(=O)c1ccc(OC)cc1 | inactive | –
33 | NS(=O)(=O)c1cc(-c2nn[nH]n2)c(NCc2cccs2)cc1Cl | inactive | –
34 | CCOc1ccc(NC(N)=O)cc1 | inactive | –
35 | CCCCC1CCC(=O)O1 (stereo not drawn) | inactive | –
36 | CC(CNC1CCCCC1)OC(=O)c1ccccc1 (stereo not drawn) | inactive | –
37 | CC(C)Nc1nc(N)nc(Cl)n1 | inactive | –
38 | C/C(=N\O)[C@@H](C)NCC(C)(C)CN[C@H](C)/C(C)=N/O | inactive | –
39 | CCCCNc1cc(C(=O)O)cc(S(N)(=O)=O)c1Oc1ccccc1 | inactive | –

Assay: A CellTox Green Cytotoxicity Assay to monitor cytotoxicity in HepG2 cells - 32 hour (AID 1224883); also: nearly all actives have a fitted effect of over 50% in size
Conditions: CellTox Green fluorescence; series mostly up to 76.8 µM
Summary of the method: as §1

Row | SMILES | Potency | cytotoxicity increase
40 | CC(C)O | inactive | –
41 | NC(=O)Cc1cccc(C(=O)c2ccccc2)c1N | inactive | –
42 | Cc1cc(S(=O)(=O)O)c(N)cc1Cl | inactive | –
43 | Cc1ccc(C=O)s1 | 38.9 µM (active) | –
44 | CCCC1CCC(=O)O1 (stereo not drawn) | inactive | –
45 | O=Cc1ccc(F)c(Br)c1 | inactive | –
46 | O=c1oc2c(O)c(O)cc3c(=O)oc4c(O)c(O)cc1c4c23 | – | 19.5% [at 15.8 µM] (inactive)
47 | C[C@@H](N)C(=O)O | inactive | –
48 | O=C1CCCCC1C1CCCCC1 (stereo not drawn) | inactive | –
49 | CCCCCCCCCCCCOCCOS(=O)(=O)O | 54.9 µM (active) | –
50 | O=C(O)c1cccc(Cl)c1Cl | inactive | –
51 | CCCS(=O)c1ccc2nc(NC(=O)OC)[nH]c2c1 (stereo not drawn) | 16.9 µM (active) | –
52 | Oc1ccccc1F | inactive | –
53 | CNCCC(Oc1ccccc1OC)c1ccccc1 (stereo not drawn) | inactive | –
54 | CCN1CC(CCN2CCOCC2)C(c2ccccc2)(c2ccccc2)C1=O (stereo not drawn) | inactive | –
55 | CCC(=O)Nc1ccc(O)cc1 | inactive | –
56 | COC(=O)c1ccc2cc(C(=O)OC)ccc2c1 | – | -17.5% [at 15.8 µM] (inactive)
57 | NC(=O)NS(=O)(=O)c1ccc(Cl)cc1 | inactive | –
58 | CC1(O)CSC(C)(O)CS1 (stereo not drawn) | inactive | –
59 | CCN(O)CC | inactive | –

Row | SMILES | Potency | cytotoxicity increase
60 | OCCN(CCO)CCN(CCO)CCO | inactive | –
61 | Cc1ccc(C)c(N)c1 | inactive | –
62 | Nc1ccc2ccccc2c1S(=O)(=O)O | inactive | –
63 | CC(=O)Nc1ccc(C)c(Cl)c1 | inactive | –
64 | CCCOc1ccc2c(c1)CC[C@@H]1[C@@H]2CC[C@]2(C)C(OC)CC[C@@H]12 (stereo partly drawn) | inactive | –
65 | CCCCCCCCCC/C=C/C#N | inactive | –
66 | OCc1ccccc1O | inactive | –
67 | OC[C@H]1O[C@@H](O[C@H]2[C@H](O)[C@@H](O)[C@H](O)O[C@@H]2CO)[C@H](O)[C@@H](O)[C@H]1O | inactive | –
68 | COc1cc(N)c(Cl)cc1C(=O)NC1CCN(Cc2ccccc2)CC1 | inactive | –
69 | CO[Si](C)(C)OC | inactive | –
70 | CCN(CC)CC1CCCCN1CC(=O)N1c2ccccc2C(=O)Nc2cccnc21 (stereo not drawn) | inactive | –
71 | COC(=O)c1ccc(OC)cc1 | inactive | –
72 | NS(=O)(=O)c1cc(-c2nn[nH]n2)c(NCc2cccs2)cc1Cl | inactive | –
73 | CCOc1ccc(NC(N)=O)cc1 | inactive | –
74 | CCCCC1CCC(=O)O1 (stereo not drawn) | inactive | –
75 | CC(CNC1CCCCC1)OC(=O)c1ccccc1 (stereo not drawn) | inactive | –
76 | CC(C)Nc1nc(N)nc(Cl)n1 | inactive | –
77 | C/C(=N\O)[C@@H](C)NCC(C)(C)CN[C@H](C)/C(C)=N/O | inactive | –
78 | CCCCNc1cc(C(=O)O)cc(S(N)(=O)=O)c1Oc1ccccc1 | inactive | –
